Data from PubChem BioAssay (NCATS).
Unmarked numbers belong to inactive results. The rule behind the calls is not given here.

Each compound was assayed on HIV-1 nucleocapsid protein NCp7 (binding to TG oligonucleotide) (assay: HIV Nucleocapsid (AID 346;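 note: potency is for inhibitors that block NC binding and lower polarization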)). Settings: HIV-1 NC / fluorescein-TGTGTGTG probe, fluorescence polarization.
How it was run: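 Fluorescence polarization binding of 100 nM HIV-1 NC to 10 nM fluorescein-labelled TG4xF oligonucleotide. Buffer was Hepes pH 7.5 with 250mM NaCl, 1uM ZnCl2, TCEP and 2-mercaptoethanol. Compounds were incubated 1 hr at room temperature before the read.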
Potency is the fitted concentration of half-maximal effect.

Row | SMILES | Potency
1 | Cc1noc(C)c1C(=O)N1CCC[C@@]2(CCN(c3cccc(-c4ccccc4)c3)C2)C1 | > 20 µM
2 | O=C(c1ccncc1)N1CCC2(CC1)CCN(c1cccc(-c3ccccc3)c1)CC2 | > 20 µM
3 | Cc1ccccc1-c1nccc(NCCN2CCOCC2)n1 | > 20 µM
4 | Cc1cnc(CNc2cc(-c3ccc(N(C)C)cc3)ncn2)cn1 | > 20 µM
5 | CC(=O)N1CCC2(CC1)CCN(c1ccncc1)CC2 | > 20 µM
6 | O=c1c(-c2cccs2)nc2cnc(Oc3ccccc3)nc2n1-c1ccccc1 | > 4 µM
7 | COc1ccc(C(=O)N2CCC3(CCN(C)CC3)CC2)cc1 | > 20 µM
8 | O=c1c(CCc2ccccc2)nc2cncnc2n1Cc1ccccc1Cl | > 20 µM
9 | N#Cc1ccc(CN2CCC3(CC2)CCN(C(=O)c2ccncc2)CC3)cc1 | > 20 µM
10 | COc1ccccc1CNc1ncncc1-c1cccc(NS(C)(=O)=O)c1 | > 20 µM
11 | O=C(Oc1ccccc1)N1CCC2(CC1)CCN(c1ccccc1)CC2 | > 20 µM
12 | CCNc1ncc2nc(-c3ccc(F)cc3)c(=O)n(C[C@H]3CCCO3)c2n1 | > 20 µM
13 | CN1CCN(c2nc(-c3cccnc3)nc3ccccc23)CC1 | > 20 µM
14 | COc1ccc2[nH]cc(CCNc3cc(-c4ccccc4C)ncn3)c2c1 | > 20 µM
15 | COc1ccc2[nH]cc(CCNc3nc(-c4ccc(C(=O)N(C)C)cc4)nc4ccccc34)c2c1 | > 20 µM
16 | CS(=O)(=O)Nc1cccc(-c2nc(-n3ccnc3)c3ccccc3n2)c1 | > 20 µM
17 | COc1ccc(C(=O)N2CCC3(CC2)CN(C(=O)Nc2ccccc2)C3)cc1 | > 20 µM
18 | Cc1noc(C)c1-c1cncnc1NC1CC1 | > 20 µM
19 | COc1ccccc1CNc1cc(-c2ccoc2)ncn1 | > 20 µM
20 | Clc1ccccc1-c1cncnc1NCCN1CCOCC1 | > 20 µM

Row | SMILES | Potency
21 | COc1ccc2[nH]cc(CCNc3nc(-c4ccc(N(C)C)cc4)nc4ccccc34)c2c1 | > 20 µM
22 | Cc1noc(C)c1C(=O)N1CCC2(CCN(Cc3ccc(C#N)cc3)CC2)CC1 | > 20 µM
23 | CS(=O)(=O)Nc1cccc(-c2ccc3ncnc(Nc4ccccc4)c3c2)c1 | > 20 µM
24 | O=C(c1cnccn1)N1CCC2(CCCN(c3ccccn3)C2)CC1 | > 20 µM
25 | Cc1noc(C)c1-c1nc(N2CCNCC2)c2ccccc2n1 | > 20 µM
26 | COc1ccccc1CN1CCCC2(CCNCC2)C1 | > 4 µM
27 | COc1ccccc1-c1cncnc1NCc1cccs1 | > 20 µM
28 | N#Cc1cccc(NC(=O)N2CC3(CCN(C(=O)c4cnccn4)CC3)C2)c1 | > 20 µM
29 | COCCn1c(=O)c(C)nc2cnc(N3CCNCC3)nc21 | > 20 µM
30 | O=C(Nc1ccccc1)N1CCC2(CCNCC2)CC1 | > 20 µM
31 | O=c1c(CCc2ccccc2)nc2cnc(N3CCOCC3)nc2n1CCc1ccccc1 | > 20 µM
32 | COc1ccc(NC(=O)N2CC[C@@]3(CCCN(C(=O)c4ccc(OC)cc4)C3)C2)cc1 | > 20 µM
33 | CCNc1ncc2nc(-c3ccc(F)cc3)c(=O)n(CCC#N)c2n1 | > 4 µM
34 | O=c1c(-c2ccccc2)nc2cnc(N3CCOCC3)nc2n1C1CC1 | > 20 µM
35 | Cc1noc(C)c1C(=O)N1CCC2(CCCN(Cc3ccc(C#N)cc3)C2)CC1 | > 20 µM
36 | O=c1c(-c2cc(F)cc(F)c2)nc2cnc(N3CCNCC3)nc2n1CCc1ccccc1 | > 20 µM
37 | Cn1c(=O)c(-c2ccc(F)cc2)nc2cnc(OCc3ccccc3)nc21 | > 20 µM
38 | O=C(c1ccco1)N1CCC2(CCCN(Cc3ccccc3)C2)CC1 | > 20 µM
39 | COc1ccccc1-c1nccc(Nc2ccc(F)cc2)n1 | > 20 µM
